Only some compounds are listed: those with a hit (about 3.4% of all), similar ones and a draw of the others.
PTPN22 act = LYP phosphatase activators, primary screen, biochemical, DiFMUP fluorescence, 2 µM; Tyrosine-protein phosphatase non-receptor type 22 (Homo sapiens), Q9Y2R2; recombinant LYP; 0 = plate median, 100 = signal doubled; AID 697, 2007; activation, % at 2 µM; 96,000 tested, 0.11% active;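 active means activation at 2 µM above a set limit, the mean plus 5 SD, cut at about 37% in these data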
LYP inh 2 = PTPN22 phosphatase inhibitors, primary screen, biochemical, DiFMUP fluorescence, 2 µM; Tyrosine-protein phosphatase non-receptor type 22 (Homo sapiens), Q9Y2R2; recombinant LYP catalytic domain; inhibition, % at 2 µM; 96,000 tested, 0.21% active;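 active means inhibition at 2 µM at or above a set limit, the screen mean plus 3 SD, cut at about 24% in these data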;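 further: 0% = DMSO with enzyme and 100% = enzyme fully blocked by orthovanadate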
ERa coact pot = enhancers of ERα–SRC-1 coactivator binding, primary screen, biochemical, TR-FRET, ERα LBD, low estradiol | TR-FRET ERalpha-LBD/SRC-Cy5 coactivator binding, 2 h; 100 = basal binding, no effect | 86,000 tested, 1.3% active | Estrogen receptor (Homo sapiens), P03372 | AID 639, 2007 | coactivator binding (% of control), % at 25.6 µM; in the data active means activity above about 200%;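 further: binding measured in presence of low estradiol as agonist stimulus; 0% = peptide alone without receptor and 100% = receptor with peptide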
ERa SRC1 inh = ERα–SRC-1 coactivator interaction inhibitors, primary screen, biochemical, TR-FRET, ERα LBD, estradiol-bound; TR-FRET ER-alpha LBD / SRC-1 peptide; inhibition, % at 25.6 µM; 86,000 tested, 1.7% active; AID 629, 2007; in the data active means inhibition above about 50%;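 further: 0% = receptor plus peptide control and 100% = peptide only without receptor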
FAK inh = FAK kinase inhibitors, primary screen, biochemical | Focal adhesion kinase 1 (Homo sapiens), Q05397 | biochemical FAK kinase activity assay | inhibition, %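 (tested at 7 µM)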 | 97,000 tested, 0.84% active; in the data active means inhibition above about 19%;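 further: 0% = DMSO and 100% = reference compound high control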
Target sequence (Q05397 whole entry, looked up): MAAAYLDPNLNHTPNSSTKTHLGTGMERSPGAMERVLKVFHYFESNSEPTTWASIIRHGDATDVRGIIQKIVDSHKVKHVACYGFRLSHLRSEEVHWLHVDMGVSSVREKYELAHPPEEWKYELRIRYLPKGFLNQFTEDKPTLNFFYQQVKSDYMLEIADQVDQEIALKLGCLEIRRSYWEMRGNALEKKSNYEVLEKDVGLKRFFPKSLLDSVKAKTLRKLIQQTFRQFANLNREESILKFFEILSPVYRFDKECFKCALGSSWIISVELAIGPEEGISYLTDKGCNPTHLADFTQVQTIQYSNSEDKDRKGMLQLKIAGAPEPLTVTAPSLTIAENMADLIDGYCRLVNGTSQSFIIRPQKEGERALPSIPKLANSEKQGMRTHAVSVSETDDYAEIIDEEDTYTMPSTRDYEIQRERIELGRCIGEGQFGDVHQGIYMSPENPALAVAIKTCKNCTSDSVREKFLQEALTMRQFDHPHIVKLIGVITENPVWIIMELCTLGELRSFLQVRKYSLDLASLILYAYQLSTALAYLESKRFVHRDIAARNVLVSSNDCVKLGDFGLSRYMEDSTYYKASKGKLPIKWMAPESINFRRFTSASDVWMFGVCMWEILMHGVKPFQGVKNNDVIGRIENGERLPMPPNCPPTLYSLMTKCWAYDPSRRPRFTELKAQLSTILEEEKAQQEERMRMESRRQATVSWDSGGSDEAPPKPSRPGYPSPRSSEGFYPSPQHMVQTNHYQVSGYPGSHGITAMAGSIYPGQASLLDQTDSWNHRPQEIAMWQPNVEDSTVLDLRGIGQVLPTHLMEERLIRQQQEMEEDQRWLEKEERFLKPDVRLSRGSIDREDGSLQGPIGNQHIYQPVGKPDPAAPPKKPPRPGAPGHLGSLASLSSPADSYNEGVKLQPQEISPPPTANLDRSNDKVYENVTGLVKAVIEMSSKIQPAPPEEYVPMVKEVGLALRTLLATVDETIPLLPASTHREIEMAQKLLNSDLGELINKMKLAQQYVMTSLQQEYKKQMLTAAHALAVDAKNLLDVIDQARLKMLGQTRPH
ERb coact inh = inhibitors of ERβ-SRC1 coactivator interaction, primary screen, biochemical, TR-FRET, ERβ LBD, SRC-1 peptide; TR-FRET ER-beta LBD / SRC1-Cy5 peptide binding; receptor agonist-loaded with 1 µM estradiol; inhibition, % at 25.6 µM; 86,000 tested, 1.3% active;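 active means compounds whose percent inhibition of the receptor-coactivator binding signal exceeds about 50% in the single-dose screen, limit read from the data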;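 further: 0% = receptor plus peptide wells without compound and 100% = peptide-only wells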
* = called active by the depositor; / = no result given; + = active, no number; [ ] = another dose, or the depositor's remark.

SMILES	PTPN22 act	LYP inh 2	ERa coact pot	ERa SRC1 inh	FAK inh	ERb coact inh
CC1(C)CC(=O)C2=C(C1)N(Cc1ccccc1)C(=O)C2(NC(=O)C(C)(C)C)C(F)(F)F (configuration not stated)	0	3	117	18	-2	-11
CCOc1cccc2cc(C(=O)N3CCc4ccccc43)c(=O)oc12	-4	4	113	6	0	-5
CCOC(=O)c1cc2ccccc2n1CCN(CC)CC	0	-1	102	52*	0	-6
C/C(N)=C(/C#N)C(=O)CSc1nc2ccc(C)cc2[nH]1	/	/	50	36	/	57*[fluorescence artefact?]
CCCc1[nH]nc2c1C(c1ccccc1OCC)C(C#N)=C(N)O2 (configuration not stated)	5	-7	85	4	12	3
Cc1cc(NC(=O)c2cn(C3CCCCC3)c(=O)c3c2c2ccccc2n3C)no1	9	-9	200*[fluorescence artefact?]	5	3	21
N=c1c(-c2nc3ccccc3[nH]2)cc(C(=O)c2cccs2)nn1-c1ccccc1	0	-1	61	92*[fluorescence artefact?]	7	62*[fluorescence artefact?]
CCCc1cc(N2CCN(c3ccccn3)CC2)n2nc(C)c(-c3ccccc3)c2n1	-4	1	242*[fluorescence artefact?]	5	-1	25
O=C1C2C3C=CC(C2C(=O)N1CCCO)C1C2C(=O)N(CCCO)C(=O)C2C31 (configuration not stated)	18	-19	/	/	2	/
COc1cc(CC(=O)OCC(=O)Nc2ncc(Cl)cc2Cl)cc(OC)c1OC	-4	3	67	45	0	40
Cc1cc(C)cc(OCC(=O)OCC(=O)c2c(N)n(C)c(=O)n(C)c2=O)c1	-2	5	86	-6	-1	-6
CCc1ccc2[nH]c(=O)c(C3C(C#N)=C(N)Oc4c3ccc3cccnc43)cc2c1 (configuration not stated)	-2	0	76	80*	-1	50*
Cc1cc(C(=O)NCCC(c2ccccc2)c2ccccc2)c(C)o1	-4	6	/	/	2	/
Cc1ccc(NC(=O)Cn2c(=O)oc3cc(S(=O)(=O)N4CCC(C)CC4)ccc32)cc1C	0	-1	52	43	-5	62*[fluorescence artefact?]
COc1nc(-c2ccc(C)cc2)ccc1-c1noc(-c2cccnc2)n1	/	/	557*[fluorescence artefact?]	21	/	5
CC(=O)N(C(C)=O)c1c(C#N)c(C)n(-c2ccccc2)c1C(=O)c1ccccc1	2	-5	94	68*	2	-5
COC(=O)c1cc2sccc2n1CC(=O)Nc1cc(OC)cc(OC)c1	12	-12	/	/	6	/
Nn1c(SCC(=O)NC(=O)NCc2ccccc2)nnc1C1CC1	-7	5	118	-6	3	81*[fluorescence artefact?]
COc1cc(CCN2C(=O)c3cccc4cccc(c34)C2=O)c(S(=O)(=O)NCCCO)cc1OC	-2	2	/	/	-6	/
CCCc1cc2c(=O)c(-c3ccccn3)coc2cc1OC	-3	0	+[fluorescence artefact?]	9	0	7
COc1cc(C)ccc1OCCCON1C(=O)CCC1=O	7	-10	88	-2	0	-1
Cc1cc(=O)[nH]c(SCC(=O)c2ccc(C(C)C)cc2)n1	3	-6	/	/	-7	/
CNc1oc(-c2ccc(Cl)cc2)nc1P(=O)(c1ccccc1)c1ccccc1	-4	9	/	/	6	/
CCOC(=O)c1cnc(Nc2nc3ccccc3o2)nc1CSc1ncccn1	-5	4	212*[fluorescence artefact?]	55*	-3	3
CCOC(=O)c1ccc2c(c1)nc(SC/C(O)=C(\C#N)c1nc3ccccc3[nH]1)n2CC	/	/	114	-3	/	21
O=C(CSc1ncccc1-c1nc2ccccc2[nH]1)N1CCN(c2ccccc2F)CC1	-3	4	223*	-9	0	4

Source: PubChem BioAssay
